Data reported in PubChem BioAssay (Tox21).
“And” between values parts separate entries of the source, which are not always exact repeats. Equal values may be shown once. Results filed as inconclusive are left out. Where a call stands in place of a potency, no number is given. Some compounds were tested as several samples or in several runs, with calls that do not always agree. The source made the active and inactive calls. Unless noted, the call rests on the fitted dose curve.

Experiments:
[1] = Nuclear factor erythroid 2-related factor 2/antioxidant responsive element (Nrf2/ARE) small molecule agonists: qHTS cell viability counter screen in human keratinocytes (AID 1919968; active means well fitted cell-killing curve with a large enough effect in the repeat runs; further: nearly all actives have a fitted effect of over 55% in size; further: potency means the concentration at half of the fitted maximal effect)
Outline: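 Measured as CellTiter-Fluor fluorescence, this readout tracks cytotoxicity in the same wells as the ARE-luciferase screen. HaCaT reporter cells (1,500/well) received compounds after a 5 h pre-incubation and were exposed for 23 h.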

[2] = Nuclear factor erythroid 2-related factor 2/antioxidant responsive element (Nrf2/ARE) small molecule agonists: luciferase reporter gene qHTS assay in human keratinocytes (AID 1919969); further: nearly all actives have a fitted effect of over 35% in size; further: potency means the concentration at half of the fitted maximal effect
[3] = p53 small molecule agonists, cell-based qHTS assay with human liver microsomes (AID 1963577);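 further: p53 response element beta-lactamase reporter cells with liver microsomes plus NADPH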
Outline: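 16 h, 37 C exposure of p53RE-bla cells to compounds with human liver microsomes and NADPH (0.5 mg/mL final each); detection via LiveBLAzer mixture, 2 h dark at room temperature.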

[4] = p53 small molecule agonists, cell-based qHTS assay with rat liver microsomes (AID 1963578)
Outline: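 With rat liver microsomes and NADPH present (0.5 mg/mL final each), p53RE-bla cells are treated with compound for 16 h at 37 C. LiveBLAzer detection mixture is then applied for 2 h at room temperature in the dark.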

[5] = p53 small molecule agonists, cell-based qHTS assay with rat liver microsomes: qHTS cell viability counter screen (AID 1963580); further: nearly all actives have a fitted effect of over 45% in size; further: potency means the concentration at half of the fitted maximal effect
Outline: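 HCT-116 p53RE-bla, 4,000 cells/well, 5 h pre-incubation; cpd + rat liver microsomes 0.5 mg/mL + NADPH 0.5 mg/mL (final); 16 h, 37 C; CellTiter-Glo, 30 min RT; luminescence.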

[6] = p53 small molecule agonists, cell-based qHTS assay (AID 1963582; active means well fitted activation curve with a large enough effect in the signal ratio in the repeat runs, not every such curve was filed as active; the % refers to the signal ratio)
Outline: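 Compounds are pin-transferred in DMSO onto p53RE-bla cells and incubated 16 h at 37 C. The B/G FRET beta-lactamase substrate is then applied for 2 h at RT and fluorescence recorded.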

[7] = target: 5-hydroxytryptamine receptor 2A (Homo sapiens) (UniProt P28223); assay: 5-hydroxytryptamine receptor 2A (HTR2A) small molecule antagonists, cell-based qHTS assay (AID 1963586); further: nearly all actives have a fitted effect of over 45% in size; further: potency means the concentration at half of the fitted maximal effect
Outline: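 Antagonist-mode intracellular calcium assay: DOI (4 nM) added after 5 min compound pre-incubation at room temperature to dye-loaded HTR2A-CHO cells. Fluorescence followed for 3 min, sampled every second.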

[8] = target: 5-hydroxytryptamine receptor 2A (Homo sapiens) (UniProt P28223); assay: 5-hydroxytryptamine receptor 2A (HTR2A) small molecule agonists, cell-based qHTS assay (AID 1963587); further: nearly all actives have a fitted effect of over 30% in size; further: potency means the concentration at half of the fitted maximal effect
Outline: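 Kinetic calcium-flux fluorescence (2 min, 1 sec intervals) after compound addition in agonist mode. HTR2A-CHO cells were cultured 18 h, then dye-loaded 1 h at 37 C.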

[9] = target: Muscarinic acetylcholine receptor M1 (Homo sapiens) (UniProt P11229); assay: Cholinergic receptor muscarinic 1 (CHRM1) small molecule antagonists, cell-based qHTS assay (AID 1963588); further: nearly all actives have a fitted effect of over 40% in size
Outline: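 CHRM1-CHO calcium-flux assay, antagonist mode. Cells were seeded 18 h, dye-loaded 1 h at 37 C and given compound for 5 min at RT, then acetylcholine was added at 50nM. FDSS fluorescence was read 3 min; 15 concentrations, three runs.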

[10] = target: Muscarinic acetylcholine receptor M1 (Homo sapiens) (UniProt P11229); assay: Cholinergic receptor muscarinic 1 (CHRM1) small molecule agonists, cell-based qHTS assay (AID 1963589); further: nearly all actives have a fitted effect of over 35% in size; further: potency means the concentration at half of the fitted maximal effect
Outline: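 Each compound was tested at 15 concentrations across three independent runs on dye-loaded CHO cells stably expressing human CHRM1, reading intracellular calcium fluorescence kinetically at 1 sec intervals.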

[11] = cAMP Responsive Elements (CRE) small molecule agonists, cell-based qHTS assay (AID 1963590)
Outline: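 Cell line: CRE-bla HEK 293T; medium DMEM/10% dialyzed FBS/0.1 mM NEAA/1 mM pyruvate/25 mM HEPES; 3 h compound exposure; beta-lactamase FRET readout after 2 h substrate loading at RT.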

[12] = cAMP Responsive Elements (CRE) small molecule antagonists, cell-based qHTS assay (AID 1963591; active means well fitted inhibition curve with a large enough effect in the signal ratio in the repeat runs, not every such curve was filed as active; the % refers to the signal ratio; further: potency means the concentration at half of the fitted maximal effect)
Outline: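 Inhibition of NKH477-driven (0.25 uM final) CRE-beta-lactamase signal in HEK293T cells, 3 h compound exposure at 37 °C, detected by FRET substrate fluorescence.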

[13] = target: Beta-2 adrenergic receptor (Homo sapiens) (UniProt P07550); assay: Adrenergic beta2 receptor (ADRB2) small molecule antagonists, cell-based qHTS assay (AID 1963592); further: series mostly up to about 92 µM; nearly all actives have a fitted effect of over 50% in size
Outline: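 Cells (CHO, stable ADRB2 overexpression) incubated 18-20hr at 37C; compounds added from DMSO; agonist mix (1nM isoproterenol, 100uM IBMX, 25uM Ro-20-1724) added; 0.5hr RT; d2-cAMP and anti-cAMP-cryptate added; 1hr RT; 665/615 nm read.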

[14] = target: Beta-2 adrenergic receptor (Homo sapiens) (UniProt P07550); assay: Adrenergic beta2 receptor (ADRB2) small molecule agonists, cell-based qHTS assay (AID 1963593);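 further: CHO cells stably overexpressing human ADRB2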
Outline: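 CHO cells stably over-expressing ADRB2 were plated overnight at 37C, then dosed with compounds plus a stimulation mix containing 100uM IBMX and 25uM Ro-20-1724 for 0.5hr at room temperature. cAMP was measured by HTRF competition, 1hr.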

[15] = target: D(2) dopamine receptor (Homo sapiens) (UniProt P14416); assay: Dopamine D2 receptor (DRD2) small molecule agonists, cell-based qHTS assay (AID 1963594); further: nearly all actives have a fitted effect of over 35% in size; further: potency means the concentration at half of the fitted maximal effect
Outline: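 cAMP accumulation in DRD2-HEK293 cells measured by HTRF after 1 h detection; compounds added 10 min before NKH477 (200nM […]) forskolin-analogue stimulation, 30 min at room temperature, with Ro20-1724 present at 0.1 mM final.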

[16] = target: D(2) dopamine receptor (Homo sapiens) (UniProt P14416); assay: Dopamine D2 receptor (DRD2) small molecule antagonists, cell-based qHTS assay (AID 1963595; active means well fitted inhibition curve with a large enough effect in the signal ratio in the repeat runs, with a control signal flat; the % refers to the signal ratio; further: potency means the concentration at half of the fitted maximal effect)
Outline: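 Human DRD2 antagonist qHTS measuring cAMP by HTRF. The cells are exposed to compound for 10 min, then to NKH477 (200 nM) and quinpirole (12 nM) for 30 min at RT, with Ro20-1724 (0.1 mM) present throughout.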

[17] = G protein-coupled receptor (GPCR) small molecule agonists, calcium flux assay: HEK293 wild type cell line counter screen (AID 1920065)
Outline: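 Readout: fluorescence at 480 nm excitation/540 nm emission, sampled at 1 s intervals for 3 min. Cells had been cultured 18 h, then dye-loaded 1 h at 37 C before compound or ATP addition.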

[18] = p53 small molecule agonists, cell-based qHTS assay: qHTS cell viability counter screen (AID 1963581); further: nearly all actives have a fitted effect of over 45% in size; further: potency means the concentration at half of the fitted maximal effect
Outline: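 In the same plates used for the p53 bla reporter, HCT-116 cells given compounds for 16 h at 37 C received CellTiter-Glo; luminescence was recorded 30 min later at room temperature.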

[19] = p53 small molecule agonists, cell-based qHTS assay with human liver microsomes: qHTS cell viability counter screen (AID 1963579); further: nearly all actives have a fitted effect of over 45% in size; further: potency means the concentration at half of the fitted maximal effect
Outline: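 In this multiplexed counter screen, the reporter plates were subsequently treated with CellTiter-Glo so that cell viability, reflected by luminescence, could be recorded for p53RE-bla cells dosed 16 h with compounds under microsomal activation (HLM and NADPH).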

Chain of Beta-2 adrenergic receptor (Homo sapiens) (P07550 whole entry, looked up): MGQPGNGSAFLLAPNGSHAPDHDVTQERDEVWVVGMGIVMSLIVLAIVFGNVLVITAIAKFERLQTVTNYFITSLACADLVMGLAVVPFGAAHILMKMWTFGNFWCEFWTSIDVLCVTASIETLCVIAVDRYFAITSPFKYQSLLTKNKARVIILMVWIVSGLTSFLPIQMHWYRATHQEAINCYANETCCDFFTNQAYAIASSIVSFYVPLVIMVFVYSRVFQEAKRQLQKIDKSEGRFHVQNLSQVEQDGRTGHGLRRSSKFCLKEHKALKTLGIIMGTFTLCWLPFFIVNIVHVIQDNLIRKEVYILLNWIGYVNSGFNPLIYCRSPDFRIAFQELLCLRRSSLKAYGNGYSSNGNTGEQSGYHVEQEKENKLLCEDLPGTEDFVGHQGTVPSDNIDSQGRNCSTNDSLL
Chain of D(2) dopamine receptor (Homo sapiens) (P14416 whole entry, looked up): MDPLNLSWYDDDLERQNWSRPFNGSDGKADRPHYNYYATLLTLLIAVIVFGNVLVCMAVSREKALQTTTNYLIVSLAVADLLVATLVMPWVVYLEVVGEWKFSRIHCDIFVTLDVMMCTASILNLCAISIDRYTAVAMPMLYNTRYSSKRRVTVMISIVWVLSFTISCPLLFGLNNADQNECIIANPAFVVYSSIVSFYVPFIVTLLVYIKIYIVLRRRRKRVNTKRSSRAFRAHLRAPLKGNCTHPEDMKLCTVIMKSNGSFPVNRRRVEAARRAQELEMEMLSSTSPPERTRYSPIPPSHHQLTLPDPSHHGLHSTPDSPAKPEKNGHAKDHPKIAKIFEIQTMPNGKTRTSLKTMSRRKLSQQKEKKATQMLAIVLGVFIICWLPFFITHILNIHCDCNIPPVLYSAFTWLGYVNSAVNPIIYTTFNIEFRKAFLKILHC
Chain of 5-hydroxytryptamine receptor 2A (Homo sapiens) (P28223 whole entry, looked up): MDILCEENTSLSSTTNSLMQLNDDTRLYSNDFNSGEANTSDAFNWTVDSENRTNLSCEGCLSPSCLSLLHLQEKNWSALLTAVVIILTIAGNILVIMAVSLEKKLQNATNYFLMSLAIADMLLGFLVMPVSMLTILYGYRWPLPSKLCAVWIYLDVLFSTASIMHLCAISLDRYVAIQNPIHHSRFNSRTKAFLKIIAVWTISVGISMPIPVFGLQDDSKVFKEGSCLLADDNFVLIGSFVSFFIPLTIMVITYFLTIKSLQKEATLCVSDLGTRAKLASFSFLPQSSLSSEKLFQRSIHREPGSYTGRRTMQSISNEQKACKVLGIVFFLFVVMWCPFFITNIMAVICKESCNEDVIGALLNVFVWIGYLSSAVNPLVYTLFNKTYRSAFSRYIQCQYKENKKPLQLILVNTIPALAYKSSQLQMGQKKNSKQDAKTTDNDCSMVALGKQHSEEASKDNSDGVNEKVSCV
Chain of Muscarinic acetylcholine receptor M1 (Homo sapiens) (P11229 whole entry, looked up): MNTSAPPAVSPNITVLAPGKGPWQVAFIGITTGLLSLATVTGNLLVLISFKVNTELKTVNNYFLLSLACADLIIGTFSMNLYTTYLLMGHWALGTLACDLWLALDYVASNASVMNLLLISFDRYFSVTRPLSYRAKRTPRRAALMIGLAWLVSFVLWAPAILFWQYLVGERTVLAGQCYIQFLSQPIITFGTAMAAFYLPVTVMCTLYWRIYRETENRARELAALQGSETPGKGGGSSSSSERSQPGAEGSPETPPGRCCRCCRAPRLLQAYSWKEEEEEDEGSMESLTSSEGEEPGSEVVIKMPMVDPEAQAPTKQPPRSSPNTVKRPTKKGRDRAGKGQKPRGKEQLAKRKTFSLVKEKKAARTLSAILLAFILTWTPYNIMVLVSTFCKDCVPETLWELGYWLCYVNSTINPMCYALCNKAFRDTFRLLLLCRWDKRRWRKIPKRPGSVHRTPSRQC

Row | Compound | Potency [1] | Potency [2] | Potency [3] | Potency [4] | Potency [5] | Potency [6] | Potency [7] | Potency [8] | Potency [9] | Potency [10] | Potency [11] | Potency [12] | Potency [13] | Potency [14] | Potency [15] | Potency [16] | Potency [17] | Potency [18] | Potency [19]
1 | O=C(O)C1C2CCC(O2)C1C(=O)O (configuration not stated) | inactive | inactive | inactive | inactive | inactive | inactive | inactive | inactive | inactive | inactive | inactive | 27.6 µM (active) and 49.9 µM (active) | inactive | inactive | inactive | inactive | – | – | –
2 | NCc1cccnc1 | inactive | inactive | inactive | inactive | inactive | inactive | inactive | inactive | inactive | inactive | inactive | inactive | inactive | inactive | inactive | inactive | inactive | inactive | –
3 | CCC(C)Cl (configuration not stated) | inactive | inactive | inactive | inactive | inactive | inactive | – | inactive | inactive | inactive | inactive | inactive | inactive | – | inactive | inactive | inactive | inactive | inactive
4 | CCC(=O)O[C@@H]1C=C2CCC3C(CCC4(C)C3CC[C@@H]4OC(=O)CC)C2CC1 (some centres not stated) | inactive | inactive | inactive | inactive | – | inactive | inactive | inactive | inactive | inactive | inactive | inactive | inactive | inactive | inactive | – | inactive | – | inactive
5 | CCC(=O)Nc1ccc(Cl)c(Cl)c1 | inactive | inactive | inactive | inactive | inactive | inactive | inactive | inactive | inactive | inactive | – | inactive | inactive | inactive | inactive | inactive | – | inactive | –
6 | CC(C)(C)C(O)(CCc1ccc(Cl)cc1)Cn1cncn1 (configuration not stated) | inactive | inactive | inactive | inactive | inactive | inactive | – | inactive | – | inactive | inactive | inactive | inactive | – | inactive | inactive | – | inactive | –
7 | Cc1cnc(C2=NC(C)(C(C)C)C(=O)N2)c(C(=O)O)c1 (configuration not stated) | inactive | inactive | inactive | – | inactive | inactive | inactive | inactive | inactive | inactive | inactive | – | inactive | – | inactive | inactive | inactive | – | inactive
8 | Nc1cccc(Cl)c1 | inactive | inactive | inactive | inactive | inactive | inactive | inactive | inactive | – | inactive | inactive | inactive | inactive | inactive | inactive | inactive | inactive | inactive | inactive
9 | CCCCCCCCCC(CC)c1ccc(S(=O)(=O)O)cc1 (configuration not stated) | inactive and 26.6 µM (active) | inactive and 21.7 µM (active) | – | – | inactive and 40.8 µM (active) | – | inactive and 37.5 µM (active) | – | inactive | inactive | inactive | inactive | inactive | inactive | inactive and 54.5 µM (active) | inactive | – | inactive and 48.5 µM (active) | inactive
10 | O=C=NC1CCCCC1 | inactive | inactive | inactive | inactive | inactive | – | inactive | inactive | – | inactive | inactive | inactive | inactive | – | inactive | inactive | inactive | inactive | inactive
11 | CCCC[n+]1ccc(C)cc1 | inactive and 27.2 µM (active) | inactive | – | – | inactive and 20.3 µM (active) | – | inactive | inactive and 43.4 µM (active) and 39 µM (active) | inactive | inactive | inactive | – | inactive | inactive | inactive | inactive and 60.8 µM (active) | – | – | inactive and 40.6 µM (active)
12 | CCOP(=O)(OCC)OCC | inactive | inactive | inactive | inactive | inactive | inactive | inactive | inactive | inactive | inactive | inactive | inactive | inactive | inactive | inactive | inactive | inactive | inactive | –
13 | O=C(O)C(F)(F)C(F)(F)C(F)(F)C(F)(F)C(F)(F)C(F)(F)C(F)(F)C(F)(F)C(F)(F)C(F)(F)F | inactive | inactive | inactive | inactive | inactive | inactive | inactive | inactive | inactive | inactive | inactive | inactive | inactive | – | inactive | inactive | inactive | inactive | inactive
14 | C1CN2CCN1CC2 | inactive | inactive | – | – | inactive | – | inactive | inactive and 54.9 µM (active) | inactive | inactive and 54.9 µM (active) | inactive | inactive | inactive | inactive | inactive | inactive | inactive | inactive | inactive
15 | CC(C)(C)CC(C)(C)c1ccc(O)cc1 | 27.3 µM (active) | inactive | inactive | inactive | 37.4 µM (active) and inactive | – | 18.8 µM (active) and inactive | 34.7 µM (active) | – | 49 µM (active) and inactive | – | – | inactive | – | – | – | inactive | 43.2 µM (active) | 16.2 µM (active) and inactive
